Seven molecules from PubChem BioAssay (NCI) can be followed below.

About 83,000 compounds went through this panel and 20% of them were active in at least one assay; those are over-represented in the sample as a whole.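 Each cell line was grown in a 96-well plate and treated with one concentration of compound for 48 hours. Values below 10 were considered active.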 A number with no mark means an inactive call. The source made the active and inactive calls.

Among the test systems are NCI-H23 lung; NCI-H226 lung; NCI-H322M lung; HOP-62 NSCLC; NCI-H460 lung; HOP-92 NSCLC; NCI-H522 lung; A549/ATCC NSCLC; 786-0 renal; COLO 205 colon; DU-145 prostate; K-562 leukemia; MALME-3M melanoma; MDA-MB-231 breast; RXF 393 renal; SF-268 CNS; SF-295 CNS; SF-539 CNS; UACC-257 melanoma; M14 melanoma.
Common to all, as to assay: NCI-60 one-dose screen, 48 h (100 = growth as untreated, 0 = no growth, -100 = all killed)
Details in all cases: 10 µM unless noted

For `Cc1ccccc1N1CCN(C(=S)c2ccccc2)CC1`, the growth with NCI-H23 lung was 81.3%; with NCI-H226 lung it was 92.1%; in the assay with NCI-H322M lung, 102%; with HOP-62 NSCLC, 95.2%; in the assay on NCI-H460 lung, 92.4%; with HOP-92 NSCLC it was 97.9%. For the same molecule, the growth in the assay on NCI-H522 lung is 47.8%; in the assay on A549/ATCC NSCLC, 87.4%; with 786-0 renal it was 103%; in the assay on COLO 205 colon, 106%; with DU-145 prostate it was 114%; with K-562 leukemia, 107%. For the same molecule, the growth was 103% in the assay with MALME-3M melanoma; 93.9% in the assay on MDA-MB-231 breast; 96.6% with RXF 393 renal; 105% with SF-268 CNS; 69.5% with SF-295 CNS; 94.7% in the assay with SF-539 CNS. Also, the growth was -18% (active) with UACC-257 melanoma and 101% with M14 melanoma.

On to `Brc1ccc(Nc2nc(Nc3cnc4ccccc4c3)c3[nH]cnc3n2)cc1`, for which the growth in the assay on NCI-H23 lung is 76%; in the assay on NCI-H226 lung, 64.1%; with NCI-H322M lung, 105%; in the assay on HOP-62 NSCLC, 64.6%; in the assay on NCI-H460 lung, 65%; in the assay with HOP-92 NSCLC, 26%. Moreover, the growth with NCI-H522 lung is 54.2%; in the assay on A549/ATCC NSCLC, 79.6%; in the assay with 786-0 renal, 49.4%; in the assay with COLO 205 colon it was 90.4%; with DU-145 prostate, 81.3%; with K-562 leukemia it was 79.7%. Moreover, the growth in the assay on MALME-3M melanoma was 105%; in the assay on MDA-MB-231 breast it was 53.8%; in the assay on RXF 393 renal, 75.8%; with SF-268 CNS, 76.6%; in the assay on SF-295 CNS, 84.7%; in the assay on SF-539 CNS, 87.4%. Also, the values for the growth with UACC-257 melanoma and in the assay with M14 melanoma were 90.3% and 84.8%, respectively.

With `CC12OC(CC(O)C1O)n1c3ccccc3c3c4c(c5c6ccccc6n2c5c31)C(=O)N(CCN1CCCC1)C4=O` (stereo not given), the growth with NCI-H23 lung is 14.3%; in the assay on NCI-H226 lung, 2.49% (active); with NCI-H322M lung it was 28.5%; in the assay with HOP-62 NSCLC it was 2.4% (active); in the assay with NCI-H460 lung, -17.3% (active); with HOP-92 NSCLC it was 34.1%. The growth in the assay on NCI-H522 lung was -0.973% (active); with A549/ATCC NSCLC, 1.98% (active); in the assay with 786-0 renal it was 14.5%; in the assay with COLO 205 colon it was 14.4%; in the assay with DU-145 prostate it was 3.68% (active); in the assay on K-562 leukemia it was 4.59% (active). Besides, the growth is 13.2% in the assay with MALME-3M melanoma; 56.9% with MDA-MB-231 breast; 21.1% with RXF 393 renal; 29% in the assay on SF-268 CNS; 2.23% (active) with SF-295 CNS; 22.8% with SF-539 CNS. Moreover, the growth is 24.5% in the assay with UACC-257 melanoma and 19% with M14 melanoma.

As for `COc1cc(O)c2c(=O)c3c(CC=C(C)C)cc(OC)c(O)c3oc2c1`, the growth in the assay on NCI-H23 lung was 41.4%; with NCI-H226 lung, 78.7%; in the assay with NCI-H322M lung, 38.3%; in the assay on HOP-62 NSCLC, 25.4%; with NCI-H460 lung, 12.5%; in the assay with HOP-92 NSCLC, 80.8%. Further, the growth in the assay with NCI-H522 lung is -12.9% (active); in the assay with A549/ATCC NSCLC, 35.6%; with 786-0 renal, 36.1%; with COLO 205 colon, 112%; in the assay on DU-145 prostate, 19.5%; in the assay on K-562 leukemia, 12.2%. The growth was 66.9% with MALME-3M melanoma; 24.3% with MDA-MB-231 breast; 13.7% with RXF 393 renal; 51.9% in the assay on SF-268 CNS; 42.2% in the assay with SF-295 CNS; 6.54% (active) in the assay on SF-539 CNS. Further, the results for the growth in the assay with UACC-257 melanoma and with M14 melanoma were 63.1% and 15.6%, respectively.

Take `COc1cc(/C=C/c2cc(/C=C/c3ccc(O)c(OC)c3)n(C(=O)Nc3ccc(Cl)cc3)n2)ccc1O`: the growth is 3.16% (active) with NCI-H23 lung; 5.73% (active) with NCI-H226 lung; 22.1% in the assay with NCI-H322M lung; 17.1% with HOP-62 NSCLC; 9.41% (active) in the assay with NCI-H460 lung; -4.7% (active) in the assay on HOP-92 NSCLC. Moreover, the growth in the assay on NCI-H522 lung was -4.94% (active); with A549/ATCC NSCLC, 4.03% (active); in the assay on 786-0 renal, -2.2% (active); in the assay on COLO 205 colon, 7.57% (active); in the assay on DU-145 prostate, 11.7%; in the assay on K-562 leukemia it was -7.3% (active). Also, the growth in the assay on MALME-3M melanoma is 3.94% (active); in the assay with MDA-MB-231 breast, 14.3%; in the assay on RXF 393 renal it was -53.6% (active); in the assay on SF-268 CNS, 13.9%; in the assay with SF-295 CNS it was -21.9% (active); in the assay on SF-539 CNS, 0.163% (active). Besides, the growth with UACC-257 melanoma is 3.11% (active); with M14 melanoma, 4.04% (active).

Turning to `CC1SC(c2ccccc2O)N(NC(=O)CCC(=O)c2nc3ncccc3[nH]2)C1=O` (stereo not given), the growth is 86.5% in the assay with NCI-H23 lung; 80.7% in the assay on NCI-H226 lung; 93.4% with NCI-H322M lung; 87.8% in the assay with HOP-62 NSCLC; 103% in the assay with NCI-H460 lung; 79.2% in the assay on HOP-92 NSCLC. The growth with NCI-H522 lung was 95.5%; with A549/ATCC NSCLC it was 96.2%; in the assay with 786-0 renal, 90.3%; in the assay on COLO 205 colon it was 110%; with DU-145 prostate, 102%; with K-562 leukemia it was 109%. Further, the growth with MALME-3M melanoma is 94%; in the assay on MDA-MB-231 breast, 103%; in the assay with RXF 393 renal, 96.4%; with SF-268 CNS it was 95.7%; with SF-295 CNS, 96.2%; with SF-539 CNS, 93.1%. The growth in the assay on UACC-257 melanoma is 99.4%; in the assay with M14 melanoma, 97.6%.

`Cc1c2ncccc2nc2[nH]c3ccc(OCCN(C)C)cc3c12`: the growth was 28.1% with NCI-H23 lung; 32.7% in the assay with NCI-H226 lung; 13.2% in the assay with NCI-H322M lung; 29.3% in the assay with HOP-62 NSCLC; 5.49% (active) in the assay with NCI-H460 lung; 30.3% in the assay with HOP-92 NSCLC. Also, the growth in the assay on NCI-H522 lung is 22.9%; in the assay on A549/ATCC NSCLC, 5.31% (active); in the assay on 786-0 renal it was 25.2%; in the assay with COLO 205 colon, 19.1%; with DU-145 prostate, 22.2%; in the assay on K-562 leukemia it was 17%. Moreover, the growth in the assay with MALME-3M melanoma is 29.3%; with MDA-MB-231 breast, 30.3%; in the assay on RXF 393 renal it was 35.3%; in the assay with SF-268 CNS, 30.8%; in the assay with SF-295 CNS, 32%; in the assay with SF-539 CNS, 38.5%. Also, the growth in the assay with UACC-257 melanoma is 46.1%; in the assay on M14 melanoma, 19.4%.
